ATXN2 expr inh: inhibitors of ATXN2 expression; Potency, µM (series often up to 57 µM), hits mostly inhibitors; HEK-293 ATXN2-luciferase reporter, luminescence, 24 h; 0.72% of 360,000 active; also: nearly all actives have a fitted effect of over 55% in size
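ATXN2-luciferase reporter cells (luciferase flanked by upstream and downstream ATXN2 gene portions) were treated 24 h at 37 °C with compounds at up to 57 uM. SteadyGlo luminescence gave expression; GF-AFC fluorescence gave viability.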
TGFb SMAD3 inh: blocks TGF-b signaling | HepG2 CAGA-GFP TGF-b/SMAD3 reporter, GFP fluorescence, 18 h; TGF-beta stimulated, 500 pg/mL final | Potency, µM (doses to about 46.1 µM), most hits filed as inhibitors | 1.2% of 410,000 active; also: nearly all actives have a fitted effect of over 65% in size
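Using HEPG2 CAGA-GFP reporter cells at 1000 cells/well, we pinned test compounds, stimulated with recombinant TGF-beta (500 pg/mL final) and measured total well GFP after 18 h.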
HepG2 tox: HepG2 cytotoxicity, counter-screen for TGF-b inhibitors | HepG2 CAGA-GFP viability, ATP luminescence, 18 h | 0.76% of 410,000 active | AID 588856 | Potency, µM (series often up to 46.1 µM), usual class: cytotoxic
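CellTiter-Glo luminescence gave cytotoxicity after 18 hours at 37 degrees C. The cells were HepG2 CAGA-GFP in 1% FBS DMEM, stimulated with 500 pg/mL TGF-beta after compound addition. %Activity was normalised to no-cell wells (complete cell-killing) and DMSO (no toxicity), and curves were fitted and classified.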
CtBP-E1A inh: CtBP/E1A binding inhibition. AlphaScreen GST-E1A/His-CtBP binding, 1536-well; hits give low values. activity change, % (test concentration not listed). 0.49% of 340,000 active; in the data active = activity change below about -65%; inconclusive = mostly about -30% to -63%
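In 5 uL wells, 23 nL compound meets equimolar GST-E1A and His-CtBP (5X stock 125 nM each) for 2 h, 37 °C. Beads (5X, 50 ug/mL) then 1 h, 37 °C, dark.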
ATXN viability: cell viability loss in ATXN counter-screen; S2 cells (HEK-293 line with an ATXN2-luciferase reporter) viability, CellTiter-Fluor protease fluorescence, 24 h; Potency, µM (top dose mostly 56.7 µM), actives largely listed as cytotoxic; 0.49% of 400,000 active; also: nearly all actives have a fitted effect of over 40% in size
Six1-Eya2 inh: Six1/Eya2 interaction inhibition | Q15475+O00167 | AlphaScreen GST-Six1/His-Eya2 binding, biochemical; hits give low values | activity change, % (test concentration not listed) | 0.56% of 360,000 active; in the data active = activity change below about -65%; inconclusive = mostly about -30% to -63%
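Six1/Eya2 binding was read as AlphaScreen signal after compounds were pinned into GST-Six1 plus His-tagged Eya2 (5X stock 250/500 nM) in pH 8.0 Tris/NaCl/TCEP buffer, beads added, then incubated 1 h, 37 C, dark.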
Of the large screens only hits and unclear results are named; the others gave an inactive call. Compounds with a hit are over-represented: about 2.8% of the library has one in this group of screens. Unless noted, calls follow the shape of the dose curve; as a rule, active = well fitted curve in the direction sought with a large enough effect; inconclusive = small, poorly fitted or top-dose-only effect, or another doubt; inactive = no such curve, though single readings can be large; an effect the other way counts as inactive or inconclusive.

CCOc1ccc(-n2c(=O)c3c(C)c(C)sc3n(Cc3ccccc3C)c2=O)cc1	none (no result: CtBP-E1A inh, Six1-Eya2 inh)
O=C(Nc1ccccc1C(=O)N/N=C/c1ccco1)c1ccccc1	none
COc1cccc(Cc2nc3cccnc3n2C2CCN(C(=O)c3n[nH]c4c3CCCC4)CC2)c1	none (no result: ATXN2 expr inh, TGFb SMAD3 inh, HepG2 tox, CtBP-E1A inh, Six1-Eya2 inh)
Cc1ccc(C(=O)Nc2ccc(C(F)(F)F)n(C)c2=O)cc1	TGFb SMAD3 inh inconclusive
COc1cccc2sc(Nc3nnc(-c4cccs4)o3)nc12	none
COc1ccccc1-c1ccnc(-n2ncc(C(=O)NCC3(N4CCOCC4)CCCC3)c2C)n1	none (no result: ATXN2 expr inh, TGFb SMAD3 inh, HepG2 tox, CtBP-E1A inh, Six1-Eya2 inh)
Cc1ccc(C(=O)CC2(O)C(=O)N(CCc3ccccc3)c3ccc(Cl)cc32)cc1 (configuration not stated)	ATXN2 expr inh inconclusive, TGFb SMAD3 inh 17.8µM, HepG2 tox 11.2µM, ATXN viability inconclusive (no result: CtBP-E1A inh, Six1-Eya2 inh)
C/C(=N\NC(=O)c1ccc(F)cc1)c1ccccn1	TGFb SMAD3 inh 1.1µM, ATXN viability inconclusive, Six1-Eya2 inh -92 (no result: ATXN2 expr inh, CtBP-E1A inh)
O=C(NCc1cc(Cl)cc(Cl)c1)c1ccc2nc([C@@H]3O[C@H](CO)[C@H](O)[C@H](O)[C@H]3O)[nH]c2c1	none
Oc1ccccc1/C=N/NC(=S)NCCc1ccccc1	CtBP-E1A inh -65, Six1-Eya2 inh inconclusive
Fc1ccc(-[n+]2nc(Nc3ccccc3)sc2-c2c3ccccc3cc3ccccc23)cc1	ATXN2 expr inh 25.1µM, TGFb SMAD3 inh 11.2µM, HepG2 tox 11.2µM, CtBP-E1A inh inconclusive, ATXN viability 11.2µM, Six1-Eya2 inh inconclusive
Cc1ccc(C(C[N+](=O)[O-])c2c(-c3ccccc3O)[nH][nH]c2=O)cc1 (configuration not stated)	TGFb SMAD3 inh inconclusive, HepG2 tox 7.9µM, ATXN viability inconclusive
Cc1ccc(S[C@@H](CCN2CC[C@H](C(C)(C)C)CCC2=O)c2ccccc2)cc1	TGFb SMAD3 inh inconclusive, HepG2 tox 12.6µM, ATXN viability inconclusive
C/C(=N\NC(=O)c1c[nH]c2ccccc12)c1ccccn1	ATXN2 expr inh inconclusive, CtBP-E1A inh -93, Six1-Eya2 inh -93 (no result: ATXN viability)
Cc1cccc(CCNC(=O)C2CCCN(S(=O)(=O)c3ccc4c(c3)oc(=O)n4C)C2)c1 (configuration not stated)	TGFb SMAD3 inh inconclusive (no result: CtBP-E1A inh, Six1-Eya2 inh)
COc1ccc(C2NC(=O)N(C)C3=C2C(=O)N(c2ccc(Br)cc2)C3)cc1 (configuration not stated)	ATXN viability inconclusive (no result: CtBP-E1A inh, Six1-Eya2 inh)
CC[C@H](C(=O)[C@H](C)[C@H](O)[C@H](C)CCc1ccc(C)c(O)c1C(=O)O)[C@H]1O[C@](CC)([C@@H]2CC[C@@](O)(CC)[C@H](C)O2)C[C@H]1C	ATXN viability 11.2µM (no result: ATXN2 expr inh, TGFb SMAD3 inh, HepG2 tox, CtBP-E1A inh, Six1-Eya2 inh)
O=C(NN=Cc1c(O)ccc2ccccc12)C1CC1	ATXN2 expr inh inconclusive, CtBP-E1A inh -68.6, ATXN viability inconclusive, Six1-Eya2 inh inconclusive
O=c1[nH][nH]c(-c2ccccc2O)c1C(C[N+](=O)[O-])c1ccc(Br)cc1 (configuration not stated)	ATXN2 expr inh inconclusive, TGFb SMAD3 inh inconclusive, ATXN viability inconclusive
Cc1ccc(Nc2nc(N)c3ccccc3n2)cc1Cl	TGFb SMAD3 inh inconclusive, ATXN viability inconclusive (no result: ATXN2 expr inh, CtBP-E1A inh)
CCNC(=S)NNC(=O)c1ccccc1Cl	none
CC(NC(=O)c1cccnc1)c1nnc2n1CCN(Cc1ccc(-c3ccccc3)cc1)CC2 (configuration not stated)	none (no result: ATXN2 expr inh, TGFb SMAD3 inh, HepG2 tox, CtBP-E1A inh, Six1-Eya2 inh)
Cc1cc(=O)oc(C)c1C(=O)NCc1ccccn1	CtBP-E1A inh inconclusive, Six1-Eya2 inh -81.1
CC(C)n1c(O)c(/C=C2\C=NN=C2c2ccccc2)sc1=S	TGFb SMAD3 inh inconclusive, HepG2 tox 15.8µM
COc1ccccc1/C=C/C(=O)NCC(=O)N/N=C/c1cc(Br)ccc1OC	ATXN2 expr inh inconclusive, TGFb SMAD3 inh inconclusive, CtBP-E1A inh inconclusive, ATXN viability inconclusive, Six1-Eya2 inh inconclusive
O=Cc1ccc(I)cc1	none (no result: ATXN2 expr inh, CtBP-E1A inh, ATXN viability, Six1-Eya2 inh)
CC[C@@H](C)[C@H](CNC)NC[C@@H](Cc1cccc2ccccc12)NCCc1cccc(C(F)(F)F)c1	TGFb SMAD3 inh inconclusive, ATXN viability 35.5µM
CC(=O)NC(c1ccc(C)cc1)c1cc(Cl)c2cccnc2c1O (configuration not stated)	ATXN2 expr inh 11µM, TGFb SMAD3 inh inconclusive, CtBP-E1A inh -74, Six1-Eya2 inh inconclusive

High-throughput results from PubChem BioAssay.
